The source of these data is PubChem BioAssay AID793 (The Scripps Research Institute Molecular Screening Center, 2007).

In all, about 140,000 compounds went through this assay and about 1,400 (1%) were called active. Cut-off read from the data, not from the text of the source: active = inhibition above about 17%; inactive = the rest. What follows is part of a selection rich in actives, with near analogues and random picks from the rest.

The target in the assay is Neuropeptide Y receptor type 2 (Homo sapiens) (UniProt P49146). The assay is described as follows: blockers of human neuropeptide Y Y2 receptor – cell-based, primary screen (AID 793).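 Note: 0% = vehicle with agonist challenge and 100% = reference antagonist with challenge.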 The following applies: NPY-Y2 expressing cells, antagonist mode; at 2.7 µM; hits give high values.
Neuropeptide Y receptor type 2 (Homo sapiens), sequence (P49146 whole entry, looked up): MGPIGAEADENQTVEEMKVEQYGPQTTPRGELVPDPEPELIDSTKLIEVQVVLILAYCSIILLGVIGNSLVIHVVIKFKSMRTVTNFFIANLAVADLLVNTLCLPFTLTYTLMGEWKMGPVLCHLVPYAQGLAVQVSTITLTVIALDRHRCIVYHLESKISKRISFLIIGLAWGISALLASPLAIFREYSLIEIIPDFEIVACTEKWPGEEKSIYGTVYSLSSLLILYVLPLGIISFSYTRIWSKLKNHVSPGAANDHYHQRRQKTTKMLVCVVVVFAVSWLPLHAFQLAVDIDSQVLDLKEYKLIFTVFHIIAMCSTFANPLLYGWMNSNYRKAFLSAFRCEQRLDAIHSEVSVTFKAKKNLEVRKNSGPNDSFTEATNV
As to `CN1CCN(C(=S)SCC(=O)Nc2ccc(Cl)cc2C(=O)c2ccccc2)CC1`, the inhibition was 6.46% (inactive).

For `CN1CCN(Cc2ccc(OC(F)(F)F)cc2)CC1`, the inhibition was 3.95% (inactive).

`O=C(COC(=O)c1ccccc1)Nc1ccc(Cl)cc1C(=O)c1ccccc1`: the inhibition was 34.7% (active).

As to `O=C(CCNS(=O)(=O)c1ccccc1)Nc1ccc(Cl)cc1C(=O)c1ccccc1`, the inhibition is 2.34% (inactive).

On to `CCOC(=O)c1c(-c2ccccc2)oc2ccc(OC(=O)N(C)C)cc12`, for which the inhibition was 4.26% (inactive).
